# “And” between values parts separate entries of the source, which are not always exact repeats. Equal entries are not always repeated. Structures can show the parent of a compound that is named as a salt.
# Tested on: Neuro-2a
# Assay: neurite formation score, plate-normalized to DMSO control mean 5.04 (score (0-8 scale)); higher = more or longer neurites
# Details: 0.1 µM
# Description: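 Neuro-2a mouse neuroblastoma cells in PLL-coated 96-well plates were pre-treated for 1 h in DMEM(+) with each kinase inhibitor at 0.1 µM, then switched to serum-free DMEM(-) with inhibitor to induce neurite outgrowth and fixed about 2-3 h later. Three blinded observers scored neurite formation from 0 (no neurites) to 8 (long neurites on almost all cells).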
row,Compound,neurite formation score
1,CC(C)(C#N)c1ccc(N2C(=O)OCc3cnc4ccc(-c5cnc6ccccc6c5)cc4c32)cc1,4.25
2,C=CC(=O)Nc1cccc(Nc2nc(Nc3ccc(N4CCN(C(C)=O)CC4)cc3OC)ncc2C(F)(F)F)c1,3.71
3,CN1CCC(Nc2nc(Nc3ccc(Oc4ccccc4)cc3)c3c(=O)[nH]cc(Br)c3n2)CC1,4.25
4,C=CC(=O)Nc1ccc(CN2C(=O)N(c3cc(OC)cc(OC)c3)Cc3cnc(Nc4ccc(N5CCN(C)CC5)cc4)nc32)cc1,4.25
5,Nc1nc(NCCNc2ncc(-n3ccnc3)c(-c3ccc(Cl)cc3Cl)n2)ccc1[N+](=O)[O-],4.92
6,Cc1cc(C)c(/C=C2\C(=O)Nc3ccccc32)[nH]1,5.25
7,CN1CCN(c2ccc(Nc3cc(-c4cccc(-n5ccc6cc(C7CC7)cc(F)c6c5=O)c4CO)cn(C)c3=O)nc2)CC1,4.58
8,CNc1nc(Nc2cnn(C3CCN(C4COC4)CC3F)c2Cl)ncc1C(F)(F)F (stereo not given),4.75
9,CNC(=O)c1cc(Oc2ccc(NC(=O)Nc3ccc(Cl)c(C(F)(F)F)c3)c(F)c2)ccn1 [Regorafenib],4.88
10,C[C@@H]1CN(CC(=O)Nc2ccc3c(c2)Cc2cccc(-c4cc(=O)cc(N5CCOCC5)o4)c2S3)C[C@H](C)O1,5.21
11,CNc1nc(-c2ccc3c(N)n[nH]c3c2)cc(N2C[C@@H](C(=O)NC3CCCCC3)CC[C@H]2C)n1,1.42
12,CCn1c(=O)c(-c2ccc(-c3cncs3)cc2Cl)cc2cnc(Nc3ccc(N4CCN(C)CC4)cc3)nc21,4.25
13,Nc1ccc(C(=O)Nc2cccc(-c3nc(N4CCOCC4)c4oc5ncccc5c4n3)c2)cn1,4.42
14,CCn1c(N)c(C(=O)NC)c(=O)c2ccc(C#CC(C)(O)COC)nc21 (stereo not given),4.42
15,O=C(O)c1ccc(Nc2ncc3c(n2)-c2ccc(Cl)cc2C(c2c(F)cccc2F)=NC3)cc1,2.76
16,CN(C)c1nc2c(Br)c(Br)c(Br)c(Br)c2[nH]1,5.25
17,NC1(C(=O)N[C@@H](CCO)c2ccc(Cl)cc2)CCN(c2ncnc3[nH]ccc23)CC1,5.38
18,CN(C)C/C=C/C(=O)Nc1cc2c(Nc3ccc(F)c(Cl)c3)ncnc2cc1O[C@H]1CCOC1 [Afatinib (BIBW2992)],4.54
19,COc1nccc(-c2c(-c3ccc(F)cc3)ncn2C2CCC(O)CC2)n1 (stereo not given),5.25
20,O=C1NCCSc2c1sc1ccc(O)cc21,4.58

row,Compound,neurite formation score
1,CNC(=O)c1cc(Oc2ccc(NC(=O)Nc3ccc(Cl)c(C(F)(F)F)c3)cc2)ccn1 [Sorafenib],4.71
2,NC(=O)Nc1cc(-c2cccc(F)c2)sc1C(=O)N[C@H]1CCCNC1,4.21
3,C[C@@H]1CCN(C(=O)CC#N)C[C@@H]1N(C)c1ncnc2[nH]ccc12,3.92 and 5.58
4,O=C1NC(=NCc2cccs2)S/C1=C\c1ccc2ncccc2c1,4.25
5,Cn1c(=O)c(F)c(Nc2ccc(I)cc2F)c2c(=O)n(C[C@@H](O)CO)cnc21,4.42
6,NCC(=O)Nc1ccc(-n2nc(C(F)(F)F)cc2-c2ccc3c(ccc4ccccc43)c2)cc1,5.04
7,CC(C)NC[C@@H](C(=O)N1CCN(c2ncnc3c2[C@H](C)C[C@H]3O)CC1)c1ccc(Cl)cc1,5.04
8,CCCCCCCCCCCCCCCCOP(=O)([O-])OCC[N+](C)(C)C [Miltefosine],2.58
9,Cc1cc(C(C)Nc2ccccc2)c2nc(N3CCOCC3)cc(=O)n2c1 (stereo not given),3.76
10,CCOc1cc2ncc(C#N)c(Nc3ccc(OCc4ccccn4)c(Cl)c3)c2cc1NC(=O)/C=C/CN(C)C [Neratinib (HKI-272)],5.09
11,COc1ccc(C(=O)Nc2sc3c(c2C(N)=O)CCCC3)cc1OC,4.71
12,O=C(Nc1ccc(CN2CCOCC2)cc1)c1ccc(-c2cccc(Cl)c2)o1,5.54
13,Nc1cc(C(F)(F)F)c(-c2cc(N3CCOCC3)nc(N3CCOCC3)n2)cn1,2.71
14,COc1ccc(Cl)cc1NC(=O)Nc1cc(C)nc2ccccc12,5.04
15,c1cc(-c2cnn3cc(-c4ccc(OCCN5CCCCC5)cc4)cnc23)ccn1 [Dorsomorphin 2HCl],3.92
16,CC(C)c1cc(CNc2nc(Nc3cc(C4CC4)[nH]n3)cc(N3CCN(C)CC3)n2)on1,4.92
17,Oc1cccc(-c2nc(N3CCOCC3)c3oc4ncccc4c3n2)c1 [PI-103 Hydrochloride],5.25
18,Cn1cc(-c2ccc3ncc(Cc4ccc5ncccc5c4)n3n2)cn1,4.92
19,COc1cc2c(N3CCN(C(=O)Nc4ccc(OC(C)C)cc4)CC3)ncnc2cc1OCCCN1CCCCC1 [Tandutinib (MLN518)],4.58
20,CCN(CC)CCNC(=O)c1c(C)[nH]c(/C=C2\C(=O)Nc3ccc(F)cc32)c1C [Sunitinib],5.58

# — the supplement of paper PMC8047044
